This is a sample that favours compounds with a hit; in the whole collection about 10% have one here.
SW480 rerep: A quantitative high throughput screen for small molecules that induce DNA re-replication in SW480 colon adenocarcinoma cells; Potency, µM (highest dose often 46.1 µM), actives largely listed as activators; AID 624297, 2012; SW480 DNA re-replication, Hoechst DNA content imaging, 48 h; actives 1.8% (n = 340,000); also: nearly all actives have a fitted effect of over 55% in size
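250 cells/well; 23 nL cpd via pin tool; 48 hr, 37 C, 5% CO2; Hoechst 40 min; imager read of total nuclear intensity, ex 405/em 500-530 nm.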
MCF10A rerep: A quantitative high throughput screen for small molecules that induce DNA re-replication in MCF 10a normal breast cells | MCF 10A DNA re-replication, Hoechst nuclear intensity, 48 h | Potency, µM (highest dose often 46.1 µM), most hits filed as activators | actives 2.9% (n = 350,000) | AID 624296, 2012; also: nearly all actives have a fitted effect of over 50% in size
Gal4-VP16 FLuc: VP16 counterscreen qHTS for inhibitors of ROR gamma transcriptional activity | Drosophila S2 Gal4-VP16 UAS-luciferase, luminescence, 20 h | Potency, µM (series often up to 53.6 µM), most hits filed as inhibitors | actives 3.5% (n = 310,000) | AID 2546, 2010;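 also: Gal4-VP16 expression switched on by copper sulfate through the metallothionein promoter; nearly all actives have a fitted effect of over 50% in size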
KB-V1 MDR tox: qHTS assay for MDR1-selective chemotherapeutics: Primary screen using the drug-selected MDR subline cells KB-V1 | KB-V1 MDR cells viability, CellTiter-Glo, 72 h | actives 3.4% (n = 400,000) | Potency, µM (doses to about 46.1 µM), usual class: cytotoxic; also: nearly all actives have a fitted effect of over 60% in size
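Cells of the MDR subline KB-V1 are plated, dosed with compound at multiple concentrations, and incubated 72 h at 37 degrees C; CellTiter-Glo is then added and luminescence read after 10 min.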
RORg inh: qHTS for inhibitors of ROR gamma transcriptional activity; Nuclear receptor ROR-gamma (Mus musculus), P51450; Drosophila S2 Gal4-RORgamma UAS-luciferase reporter, 20 h; Potency, µM (highest dose often 53.6 µM), usual class: inhibitors; actives 5.4% (n = 310,000); also: nearly all actives have a fitted effect of over 60% in size
Target sequence (P51450 whole entry, looked up, the tested form may be a part): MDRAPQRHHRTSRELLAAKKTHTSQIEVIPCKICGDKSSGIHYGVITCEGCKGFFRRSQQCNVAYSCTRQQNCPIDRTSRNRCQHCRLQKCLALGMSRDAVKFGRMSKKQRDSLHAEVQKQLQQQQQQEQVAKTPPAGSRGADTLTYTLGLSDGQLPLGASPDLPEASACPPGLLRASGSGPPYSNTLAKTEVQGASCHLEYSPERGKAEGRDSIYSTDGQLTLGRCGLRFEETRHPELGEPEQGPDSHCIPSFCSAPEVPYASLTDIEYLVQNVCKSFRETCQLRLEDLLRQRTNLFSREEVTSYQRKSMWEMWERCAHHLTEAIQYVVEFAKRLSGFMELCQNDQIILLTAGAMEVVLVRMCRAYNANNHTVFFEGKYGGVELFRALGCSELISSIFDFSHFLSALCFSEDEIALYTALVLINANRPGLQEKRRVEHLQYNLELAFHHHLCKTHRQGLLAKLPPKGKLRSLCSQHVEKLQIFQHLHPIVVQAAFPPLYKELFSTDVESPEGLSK
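In this cell-based reporter format, copper sulfate (700 uM final) drives Gal4–ROR gamma fusion expression from a metallothionein promoter in Drosophila Schneider cells; compounds preincubated 1 hr, reporter read after 20 hr at ambient temperature.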
KB-3-1 cytotox: qHTS assay for MDR1-selective chemotherapeutics: Primary screen using the parental adenocarcinoma cell KB-3-1; KB-3-1 viability, CellTiter-Glo ATP luminescence, 72 h; Potency, µM (series often up to 46.1 µM), hits mostly cytotoxic; actives 1.4% (n = 400,000); AID 1347075, 2019; also: nearly all actives have a fitted effect of over 60% in size
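Cytotoxicity in the drug-sensitive parental line KB-3-1 was scored as loss of CellTiter-Glo luminescence following 72 h incubation with compound. Values come from curve fitting of normalized concentration-response data.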
Numbers stand for hits; . = inactive; ? = inconclusive; / = not tested or not shown; [ ] = dose if it differs, or a comment. Calls follow the shape of the dose curve; as a rule, active = well fitted curve in the direction sought with a large enough effect; inconclusive = small, poorly fitted or top-dose-only effect, or another doubt; inactive = no such curve, though single readings can be large; an effect the other way counts as inactive or inconclusive.

SMILES	SW480 rerep	MCF10A rerep	Gal4-VP16 FLuc	KB-V1 MDR tox	RORg inh	KB-3-1 cytotox
CCSc1nnc(NC(=O)c2ccccn2)s1	?	.	3.2µM	.	2µM	?
COc1ccc(-c2cc(C(F)F)n3ncc(C(=O)N4CCc5ccccc54)c3n2)cc1	7.31µM	4.61µM	.	?	.	.
c1ccc(N2CCN(c3c4c(nc5ncnn35)CCC4)CC2)cc1	.	.	.	2.9µM	.	.
C/C(=N\Nc1nc(Cl)c(Cl)cc1Cl)c1ccc(S(=O)(=O)NCc2ccco2)cc1	?	?	?	11.6µM	.	?
CCN(c1ccccc1)S(=O)(=O)c1ccc(Cl)c(NC(=O)CN(C)C2CCN(C)CC2)c1	?	?	.	.	.	?
COc1cc(CN2CCCCCC2)cc([N+](=O)[O-])c1O	.	.	.	.	.	.
CC(=O)N1CCN(C(=O)CCc2nc3ccccc3c(=O)[nH]2)CC1	.	.	.	.	.	.
COCc1cccc(NC(=O)Cc2cccc3ccccc23)c1	.	.	.	.	.	.
COC(=O)[C@@]1(Cc2ccccc2)[C@H]2c3cc(C(=O)N4CCCC4)n(Cc4ccccc4)c3C[C@H]2CN1C(=O)c1ccccc1	/	/	.	/	.	/
O=S(=O)(NCc1ccccc1)c1ccc(Cl)cc1	.	.	.	.	.	.
C=CCNC(=S)NNC(=O)c1csc(C)c1CC	?	.	.	?	8.91µM	.
CCOCCn1c(CN2CCN(c3ccc(F)cc3)CC2)nc2c1c(=O)n(C)c(=O)n2C	.	.	?	9.2µM	.	?
COc1ccc(CCCc2nnc(SCC(=O)Nc3ccc(Cl)cc3)o2)cc1	/	/	/	.	/	.
COC(=O)[C@H]1C[C@H](OC(=O)NCc2ccco2)[C@@]2(O)CN(S(=O)(=O)c3ccc(C)cc3)CC2[C@H]1C(=O)OC (some centres undefined)	/	/	/	.	/	.
CCN1CCN(S(=O)(=O)c2ccc(Cl)c(C(=O)Nc3ccccc3N3CCCC3)c2)CC1	6.5µM	?	/	.	/	.
COc1cccc2cc(C(C)N(CCCN3CCOCC3)C(=S)Nc3cccc(C)c3C)oc12 (centres undefined)	.	.	.[10 µM]	.	11.2µM	.
COc1ccc2[nH]c(C)c(C(=O)CN(C)CC(OC)OC)c2c1	/	/	/	.	/	.
O=C(CCc1ccc(O)c(O)c1)NNC(=S)NCCc1ccccc1	.	?	.	.	.	.
O=[N+]([O-])c1cc(S(=O)(=O)C(F)(F)F)ccc1Sc1nc2ccccc2s1	13µM	?	6.31µM	?	7.94µM	3.26µM
O=C(NC(=S)NCc1cccnc1)c1cc(Br)ccc1Cl	.	.	?	?	22.4µM	.
CCCCCCCCCCOC(=O)Cn1c(COc2ccccc2OC)[n+](C)c2ccccc21	?	5.8µM	4.47µM	.	?	?
COc1cccc(C(=O)NC(C)c2ccc(Br)cc2)c1 (centres undefined)	.	.	.	.	.	.
CCn1cc(C(=O)Nc2cccc(Cl)c2)c2cc(OC)c(OC)cc2c1=O	/	/	/	.	/	.
COc1ccc(NC(=S)NCc2ccc(F)cc2)c(OC)c1	.	.	?	.	12.6µM	.
NC(=O)C1(N2CCCCC2)CCN(S(=O)(=O)c2ccccc2)CC1	.	.	/	.	/	.
SMILES	SW480 rerep	MCF10A rerep	Gal4-VP16 FLuc	KB-V1 MDR tox	RORg inh	KB-3-1 cytotox
COc1cc(N)c(NC(=O)/C=C/c2nc3cc(OC)c(OC)cc3[nH]2)cc1OC	/	/	/	.	/	.
CC(Oc1ccccc1Br)C(=O)N1CCc2ccccc21 (centres undefined)	.	.	.	.	14µM	.
COC(=O)C1=C(C(=O)OC)SC2(S1)C(C(=O)OC)=C(C(=O)OC)SC1=C2c2cc(C)cc(C)c2NC1(C)C	.	.	.	.	13µM	.
Cc1cc(C)cc(NC(=O)C2CCCN(c3nnc(C)c4c(C)n(-c5ccccc5)nc34)C2)c1 (centres undefined)	/	/	/	.	/	.
COC(=O)c1n[nH]n(-c2ccccc2)c1=O	/	/	/	.	/	.
CCOc1ccc2c(c1)C(=O)c1cc(OCC(=O)O)ccc1-2	.	.	.	?	.	.
CCN1CCN(C(=O)/C(C#N)=C/c2ccc(OC(F)F)cc2)CC1	.	.	.	.	.	.
Oc1ccccc1/C=N/NC(=S)NC1CC2CCC1C2 (centres undefined)	.	.	10µM	?	6.3µM	?
CCN(c1ccccc1)S(=O)(=O)c1ccc(NC(=O)c2nc(S(C)(=O)=O)ncc2Cl)cc1	5.2µM	?	3.2µM	?	6.3µM	5.2µM
CC(=O)N(C)c1ccc(NC(=O)/C=C/c2ccccc2Cl)cc1	.	.	18µM	.	1.1µM	.
COc1ccc(CCNc2ccc(N3C(=O)CC(C)C3=O)cc2[N+](=O)[O-])cc1OC (centres undefined)	.	.	6.3µM	.	.	.
Cc1ccc(CC(=O)Nc2ccncc2)cc1	.	.	.	.	.	.
Cc1ccc(NC(=O)c2nc[nH]c2C(=O)N2CCC(C)CC2)cc1	?	.	?	.	8.9µM	.
Cc1cc(/C=C/c2ccc3cc(N(C)C)ccc3[n+]2C)c(C)n1-c1ccccc1	/	/	.	/	4.5µM	/
COc1ccc(Cl)cc1NC(=S)N1CCC(c2ccc(C)cc2)C1 (centres undefined)	.	?	.	.	12.6µM	.
Cc1ccc(C(NC(=O)C(C)C)c2cc([N+](=O)[O-])c3cccnc3c2O)cc1 (centres undefined)	.	.	?	?	2.24µM	?
Cc1cc(C(=O)Cn2ncc(Cl)c(Cl)c2=O)c(C)n1CC(F)(F)F	5.8µM	2.59µM	?	?	?	?
CN(C(=O)Nc1ccccc1)C1CCS(=O)(=O)C1 (centres undefined)	.	.	.	.	.	.
Cc1ccccc1C(=O)Nc1ccnc(-c2ccncc2)n1	.	?	.	.	.	.
Cc1ccc2c(c1)cc(C(=O)NCc1ccc(F)cc1)n2C	/	/	/	.	/	.
O=C(Cn1c(=O)n(-c2ccccc2)c(=O)c2oc3ccccc3c21)Nc1ccccc1	.	?	.	15µM	.	.

Bioassay records deposited in PubChem BioAssay by National Center for Advancing Translational Sciences (NCATS).
